A number with no mark means an inactive call. For some assays here: Results with a measured potency or affinity are listed apart. The source made the active and inactive calls. Unless noted, the rule behind the calls is not given here.
What was measured:
[1] = antimalarial activity against Dd2 strain (AID 2302;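 active = growth inhibition above 50% at the single 2 µM test dose, taken to imply half-maximal potency below 2 µM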;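 note: 0% = DMSO untreated growth and 100% = chloroquine plus artemisinin killed control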); details: P. falciparum Dd2 in RBCs, LDH growth readout, 72 h; at 2 µM; hits give high values
[2] = HepG2 cytotoxicity, primary screen, cytotoxicity control for P. falciparum antimalarial project, cell-based, ATP luminescence (AID 2303;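 active = inhibition above 50%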;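 note: 0% = DMSO wells and 100% = digitonin-killed cells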); details: HepG2 viability, 24-48 h, at 10 µM, hits give high values
[3] = biological target: L-lactate dehydrogenase (Plasmodium falciparum (isolate CDC / Honduras)) (UniProt Q27743); assay: PfLDH activity inhibition – cell lysate, 3D7 strain, counter-screen for P. falciparum growth inhibition project (AID 2304);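 note: 0% = vehicle and 100% = reference inhibitor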; details: P. falciparum 3D7 crude extract, LDH APAD/NBT absorbance; at 2 µM; hits give high values
[4] = inhibition of 3D7 malaria parasite growth – strain 3D7 (AID 2306);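 note: 0% = DMSO wells and 100% = chloroquine plus artemisinin control wells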; details: P. falciparum 3D7 erythrocytic growth, LDH absorbance, 72 h; at 2 µM; hits give high values
[5] = biological target: Calcium-dependent protein kinase 1 (Plasmodium falciparum (isolate 3D7)) (UniProt P62344); assay: PfCDPK1 kinase inhibitors, biochemical, TCAMS library (AID 1159585; cut-off not given, nearly all actives have IC50 up to about 0.98 µM;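 note: inhibitors leave more ATP so luminescence rises with inhibition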); details: recombinant PfCDPK1, Kinase-Glo ATP depletion luminescence
[6] = biological target: Plasmodium falciparum protein kinase 6 (PK6, PF3D7_1337100) (UniProt Q8IDW1); assay: PfPK6 kinase inhibitors, biochemical, TCAMS library (AID 1159586); details: recombinant PfPK6, Kinase-Glo ATP depletion luminescence
[7] = biological target: Protein kinase 7 (PK7), Plasmodium falciparum 3D7 (PF3D7_0213400) (UniProt Q7YTF7); assay: inhibition of Plasmodium PK7 catalytic activity – biochemical, TCAMS antimalarial set, Kinase-Glo luminescence (AID 1159587); details: recombinant PfPK7, Kinase-Glo ATP depletion luminescence
[8] = biological target: Calcium-dependent protein kinase 4 (Plasmodium falciparum (isolate 3D7)) (UniProt Q8IBS5); assay: PfCDPK4 kinase inhibitors, biochemical, TCAMS library (AID 1159588; cut-off not given, nearly all actives have IC50 up to about 0.91 µM); details: recombinant PfCDPK4, Kinase-Glo ATP depletion luminescence
Chain of Calcium-dependent protein kinase 4 (Plasmodium falciparum (isolate 3D7)) (Q8IBS5 whole entry, looked up): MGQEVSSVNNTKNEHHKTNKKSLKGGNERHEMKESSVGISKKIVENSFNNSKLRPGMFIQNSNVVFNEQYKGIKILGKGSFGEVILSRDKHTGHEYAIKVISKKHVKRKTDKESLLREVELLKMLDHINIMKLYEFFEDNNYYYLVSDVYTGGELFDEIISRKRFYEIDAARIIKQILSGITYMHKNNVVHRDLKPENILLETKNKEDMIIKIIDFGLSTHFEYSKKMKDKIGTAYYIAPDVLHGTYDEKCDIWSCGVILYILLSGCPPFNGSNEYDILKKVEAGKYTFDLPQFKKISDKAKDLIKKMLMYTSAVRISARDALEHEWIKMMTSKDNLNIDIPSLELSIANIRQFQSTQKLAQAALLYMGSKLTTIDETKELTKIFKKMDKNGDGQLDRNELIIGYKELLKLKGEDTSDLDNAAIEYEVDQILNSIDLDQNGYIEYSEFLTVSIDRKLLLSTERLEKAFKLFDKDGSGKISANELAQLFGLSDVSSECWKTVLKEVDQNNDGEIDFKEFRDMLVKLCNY

Chain of Plasmodium falciparum protein kinase 6 (PK6, PF3D7_1337100) (Q8IDW1 1-305): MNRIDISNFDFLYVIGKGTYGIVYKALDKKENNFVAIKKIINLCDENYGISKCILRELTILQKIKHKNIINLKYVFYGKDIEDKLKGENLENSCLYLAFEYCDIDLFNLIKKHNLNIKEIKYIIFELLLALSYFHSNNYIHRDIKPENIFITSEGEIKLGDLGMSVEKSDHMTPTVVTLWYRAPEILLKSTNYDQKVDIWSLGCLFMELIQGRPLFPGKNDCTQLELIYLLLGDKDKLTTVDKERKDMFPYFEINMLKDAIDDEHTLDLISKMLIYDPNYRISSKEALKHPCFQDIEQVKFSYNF
Chain of Calcium-dependent protein kinase 1 (Plasmodium falciparum (isolate 3D7)) (P62344 whole entry, looked up): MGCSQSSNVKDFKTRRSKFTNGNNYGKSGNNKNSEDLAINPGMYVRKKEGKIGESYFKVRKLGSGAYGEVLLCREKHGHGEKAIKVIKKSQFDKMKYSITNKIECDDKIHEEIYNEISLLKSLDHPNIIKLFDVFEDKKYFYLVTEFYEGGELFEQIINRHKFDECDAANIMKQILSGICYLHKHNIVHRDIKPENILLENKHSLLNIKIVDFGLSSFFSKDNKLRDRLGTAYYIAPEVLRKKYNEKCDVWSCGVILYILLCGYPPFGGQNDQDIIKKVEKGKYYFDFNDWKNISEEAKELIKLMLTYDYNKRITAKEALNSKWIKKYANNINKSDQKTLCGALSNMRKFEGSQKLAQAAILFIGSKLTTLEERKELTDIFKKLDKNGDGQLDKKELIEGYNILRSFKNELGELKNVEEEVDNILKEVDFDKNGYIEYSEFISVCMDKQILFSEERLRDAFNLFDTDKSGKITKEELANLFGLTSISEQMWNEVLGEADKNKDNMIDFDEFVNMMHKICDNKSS
Chain of L-lactate dehydrogenase (Plasmodium falciparum (isolate CDC / Honduras)) (Q27743 whole entry, looked up): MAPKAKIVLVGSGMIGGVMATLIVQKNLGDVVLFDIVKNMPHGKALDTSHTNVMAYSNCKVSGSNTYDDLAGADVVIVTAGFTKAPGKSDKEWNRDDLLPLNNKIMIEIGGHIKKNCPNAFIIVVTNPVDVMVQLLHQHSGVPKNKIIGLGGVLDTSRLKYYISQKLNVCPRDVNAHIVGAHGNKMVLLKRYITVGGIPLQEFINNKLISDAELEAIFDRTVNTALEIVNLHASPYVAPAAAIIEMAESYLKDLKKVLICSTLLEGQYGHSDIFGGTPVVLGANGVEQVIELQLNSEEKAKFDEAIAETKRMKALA
Chain of Protein kinase 7 (PK7), Plasmodium falciparum 3D7 (PF3D7_0213400) (Q7YTF7 1-343): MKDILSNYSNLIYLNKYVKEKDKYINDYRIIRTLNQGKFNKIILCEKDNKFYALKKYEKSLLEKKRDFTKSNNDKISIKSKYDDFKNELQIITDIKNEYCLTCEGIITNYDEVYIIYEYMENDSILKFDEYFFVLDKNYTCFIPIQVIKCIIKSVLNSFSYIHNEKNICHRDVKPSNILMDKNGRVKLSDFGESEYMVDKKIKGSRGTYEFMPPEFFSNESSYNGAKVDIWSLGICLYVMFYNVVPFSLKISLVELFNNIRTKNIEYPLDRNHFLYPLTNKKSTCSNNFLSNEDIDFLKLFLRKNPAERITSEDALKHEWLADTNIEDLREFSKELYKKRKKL

Row | SMILES | growth inhibition [1] | inhibition [2] | inhibition [3] | growth inhibition [4] | outcome [5] | outcome [6] | outcome [7] | outcome [8]
1 | COC(=O)c1cc(/C(C)=N/Nc2nc3ccccc3[nH]2)ccc1O | 75% (active) | 9% | -1% | 101% (active) | inactive | inactive | inactive | inactive
2 | CN(C)c1ccc(-c2cscc2C(=O)NC2CCCN(Cc3cccnc3)C2)cc1 (stereo not given) | 70% (active) | 5% | 0% | 89% (active) | inactive | inactive | inactive | inactive
3 | CC(C)Nc1ccc(Nc2ccnc3cc4ccccc4cc23)cc1 | 81% (active) | 37% | -3% | 100% (active) | inactive | inactive | inactive | inactive
4 | COc1ccc(-c2ccc(S(=O)(=O)Nc3cc4c(cc3OC(C)C)CCNCC4)cc2)cc1 | -1% | 16% | 3% | 86% (active) | inactive | inactive | inactive | inactive
5 | COc1cc2c(cc1C(F)(F)F)N(C(=O)Nc1cc(F)cc(-c3cccnn3)c1)CC2 | 34% | 21% | 6% | 90% (active) | inactive | inactive | inactive | inactive
6 | O=C1Nc2cccc3c2C1(CCCN1CCC(c2c[nH]c4cc(C(F)(F)F)ccc24)CC1)CCC3 (stereo not given) | 37% | 91% (active) | -2% | 89% (active) | inactive | inactive | inactive | inactive
7 | NC(N)=NN=Cc1c2ccc(Cl)cc2c(Cl)c2ccc(Cl)cc12 | 90% (active) | 28% | 0% | 100% (active) | inactive | inactive | inactive | inactive
8 | Cc1cnc(Nc2cccc(CCN3CCOCC3)c2)nc1NC(C)C | 76% (active) | 53% (active) | 1% | 97% (active) | inactive | inactive | inactive | inactive
9 | Cc1cc2cc(NC(=O)Nc3ccnc4ccccc34)ccc2n1C | 33% | 17% | 4% | 90% (active) | inactive | inactive | inactive | inactive
10 | Clc1ccc(CNc2ccnc(NCCc3coc4ccccc34)n2)c(Cl)c1 | 39% | 26% | -3% | 86% (active) | inactive | inactive | inactive | inactive
11 | CC(C)Cn1ncc2c3c(N)nc(N)nc3ccc21 | 73% (active) | 63% (active) | 1% | 94% (active) | inactive | inactive | inactive | inactive
12 | CCCN1CCC(NCc2cn(C)nc2-c2ccc(Oc3ccccc3)cc2)CC1 | 44% | 34% | -3% | 88% (active) | inactive | inactive | inactive | inactive
13 | COCCCNc1sc(S(=O)(=O)c2ccccc2)nc1S(=O)(=O)c1ccc(Cl)cc1 | 87% (active) | -7% | 4% | 95% (active) | inactive | inactive | inactive | inactive
14 | Cc1cc(C)c(S(=O)(=O)N2CCCCC(c3cccc(C(F)(F)F)c3)=N2)c(C)c1 | 95% (active) | -1% | -2% | 94% (active) | inactive | inactive | inactive | inactive
15 | O=C(Nc1cc(Oc2ccc(O)cc2)cc([N+](=O)[O-])c1)c1cc(-c2ccc(F)cc2)no1 | 37% | 61% (active) | 0% | 88% (active) | inactive | inactive | inactive | inactive
16 | Cc1ccc(C(=O)Nc2cc(C(F)(F)F)cc(C(F)(F)F)c2)cc1[N+](=O)[O-] | 61% (active) | 17% | 1% | 101% (active) | inactive | inactive | inactive | inactive
17 | COc1ccc2ccccc2c1CCCCN1CCN(CC(c2ccc(F)cc2)N2CCC2)CC1 (stereo not given) | 51% (active) | 51% (active) | 9% | 98% (active) | inactive | inactive | inactive | inactive
18 | CN1CCN(CCCN(Cc2csc(-c3ccc(CNCc4ccccc4)cc3)n2)S(=O)(=O)c2cccc3cccnc23)CC1 | 32% | 5% | 1% | 89% (active) | inactive | inactive | inactive | inactive
19 | O=S(=O)(Nc1ccc2nccc(N3CCNCC3)c2c1)c1ccc(-c2ccccc2)cc1 | -1% | -3% | -2% | 101% (active) | inactive | inactive | inactive | inactive
20 | Cc1nnsc1C(=O)Nc1cccc(-c2ccc(-c3nc4c(C)cccc4[nH]3)s2)c1 | 44% | 46% | 4% | 100% (active) | inactive | inactive | inactive | inactive

Row | SMILES | growth inhibition [1] | inhibition [2] | inhibition [3] | growth inhibition [4] | outcome [5] | outcome [6] | outcome [7] | outcome [8]
21 | O=C(NCCN1CCOCC1)c1csc(C2CCCN(C(=O)c3ccc(O)c(-c4cc(Cl)cc(Cl)c4)c3)C2)n1 (stereo not given) | 50% (active) | 12% | 6% | 97% (active) | inactive | inactive | inactive | inactive
22 | CCOC(=O)c1c(C)noc1Nc1ccc(OC)cc1 | -6% | -1% | -6% | 99% (active) | inactive | inactive | inactive | inactive
23 | Cc1ccc(S(=O)(=O)N2CCN(C(=O)c3cc(-c4cccs4)[nH]n3)CC2)c(C)c1 | 81% (active) | -1% | -1% | 85% (active) | inactive | inactive | inactive | inactive
24 | CC(C)(C)c1ccc(NC(=O)c2cccc(CN3CCCN(CC4CCCCC4)CC3)c2)cc1 | 47% | 97% (active) | 1% | 93% (active) | inactive | inactive | inactive | inactive
25 | C[C@@H](CC1CCCCC1)OC(=O)N(C)[C@H]1CCN(C#N)C1 | 62% (active) | 4% | -6% | 84% (active) | inactive | inactive | inactive | inactive
26 | Oc1c(CN2CCC(Cc3ccccc3)CC2)cc(Cl)c2cccnc12 | 94% (active) | 49% | 4% | 96% (active) | inactive | inactive | inactive | inactive
27 | CCCCNC(=O)[C@H](CC1CCCCC1)NC(=O)c1ccc(O)c(-c2ccc(Cl)c(Cl)c2)c1 | 99% (active) | -9% | -1% | 98% (active) | inactive | inactive | inactive | inactive
28 | Cc1cc(C(=O)CN2C(=O)NC3(CCOc4ccccc43)C2=O)c(C)n1Cc1ccco1 (stereo not given) | 42% | 13% | 5% | 93% (active) | inactive | inactive | inactive | inactive
29 | Cc1ccc2nc(-c3cc(-c4cccc(C#N)c4)cnc3N)[nH]c2c1 | 99% (active) | 40% | 1% | 100% (active) | inactive | inactive | inactive | inactive
30 | Cc1cccc2[nH]c(-c3ccc(-c4cccc(CN5CCCC(O)C5)c4)s3)nc12 (stereo not given) | 18% | 13% | 2% | 95% (active) | inactive | inactive | inactive | inactive
31 | COc1cc2nc(N3CCN(c4cc(C)ccc4C)CC3)nc(N)c2cc1OC | 12% | 66% (active) | 5% | 98% (active) | inactive | inactive | inactive | inactive
32 | O=c1nc(C=Cc2ccc(Br)cc2)oc2ccccc12 | 66% (active) | -8% | -1% | 97% (active) | inactive | inactive | inactive | inactive
33 | NCCCCNc1cc(-c2ccnc(Nc3cccc(Cl)c3)n2)ccn1 | 91% (active) | 46% | 1% | 94% (active) | inactive | inactive | inactive | inactive
34 | NS(=O)(=O)c1ccc(CNc2ccc3ncc(-c4ccc(OC(F)(F)F)cc4)n3n2)cc1 | 99% (active) | 10% | -7% | 97% (active) | inactive | inactive | inactive | inactive
35 | NCC(=O)Nc1cccc(Nc2nccc(-c3c(-c4cccc(NC(=O)c5ccccc5)c4)nn4ccccc34)n2)c1 | 87% (active) | 45% | 0% | 96% (active) | inactive | inactive | inactive | inactive
36 | Cc1cnn(-c2cccc(C(=O)NC3CCC(CCN4CCc5ccc(C#N)cc5CC4)CC3)c2)c1 (stereo not given) | 48% | 24% | -9% | 94% (active) | inactive | inactive | inactive | inactive
37 | c1cc(Nc2nc(-c3ccc(-c4csc(Nc5ccncc5)n4)cc3)cs2)ccn1 | 99% (active) | 91% (active) | -4% | 100% (active) | inactive | inactive | inactive | inactive
38 | O=C(NC1CCN(CCCOc2ccnc3cc(Cl)ccc23)C1)c1ccc(Br)cc1 (stereo not given) | 87% (active) | 21% | 2% | 86% (active) | inactive | inactive | inactive | inactive
39 | O=S(=O)(ON=C1CCc2ccccc21)c1ccc(Cl)cc1 | 79% (active) | -2% | 3% | 100% (active) | inactive | inactive | inactive | inactive
40 | COc1ccccc1Nc1nc(C)cc(NCc2ccc(-c3c(C)noc3C)cc2)n1 | 13% | 12% | -6% | 98% (active) | inactive | inactive | inactive | inactive

Reference: PubChem BioAssay
